Reference: ChEMBL document CHEMBL3433997, “St. Jude Leishmania screening dataset” (2016)

Assays:
Assay type in all cases: functional
[1] = target: Solute carrier family 2, facilitated glucose transporter member 1 (Homo sapiens) (UniProt P11166); test: ST_JUDE_LEISH: Cytotoxicity at 2uM final concentration against transgenic Leishmania Mexicana promastigotes LmGLUT1 that are glucose transport deficient and complemented with the human glucose transporter GLUT1. Activity is measured by DNA content using SYBR green in vitro
Solute carrier family 2, facilitated glucose transporter member 1 (Homo sapiens), sequence (P11166 whole entry): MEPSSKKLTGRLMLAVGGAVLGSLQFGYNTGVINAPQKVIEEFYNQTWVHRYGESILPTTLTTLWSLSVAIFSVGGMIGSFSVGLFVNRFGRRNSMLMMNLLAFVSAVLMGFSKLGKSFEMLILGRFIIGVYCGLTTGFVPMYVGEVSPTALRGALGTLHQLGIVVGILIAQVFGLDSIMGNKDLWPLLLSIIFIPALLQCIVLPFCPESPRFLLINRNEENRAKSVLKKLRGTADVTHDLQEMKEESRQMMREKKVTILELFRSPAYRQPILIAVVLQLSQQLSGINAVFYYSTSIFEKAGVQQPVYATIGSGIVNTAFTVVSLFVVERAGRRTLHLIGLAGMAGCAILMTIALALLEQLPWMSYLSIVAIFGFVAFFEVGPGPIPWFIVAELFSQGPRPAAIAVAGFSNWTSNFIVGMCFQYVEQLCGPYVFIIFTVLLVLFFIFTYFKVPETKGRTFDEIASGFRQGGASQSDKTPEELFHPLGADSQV

[2] = target: Hexose transporter 1 (Plasmodium falciparum) (UniProt O97467); test: ST_JUDE_LEISH: Cytotoxicity at 2uM final concentration against transgenic Leishmania Mexicana promastigotes LmPfHT that are glucose transport deficient and complemented with the Plasmodium falciparum hexose transporter. Activity is measured by DNA content using SYBR green in vitro
[3] = target: Glucose transporter (Leishmania mexicana) (UniProt O61059); test: ST_JUDE_LEISH: Cytotoxicity at 2uM final concentration against transgenic Leishmania Mexicana promastigotes LmGT2 that are glucose transport deficient and complemented with the L. Mexicana glucose transporter 2. Activity is measured by DNA content using SYBR green in vitro

| SMILES | inhibition [1] [%] | inhibition [2] [%] | inhibition [3] [%] |
| --- | --- | --- | --- |
| CC(C)CC(NC(=O)c1ccc(F)cc1)C(=O)N[C@H](/C=N/N1CCNC1=O)CC(C)C (stereo partly specified) | 3.16 | 4.41 | 3.66 |
| COC(=O)C(Cc1ccccc1)NC(=O)NC1CCN(c2ccnc(Nc3ccc(F)cc3)n2)C1 (stereo unspecified) | 1.44 | 0.86 | 3.07 |
| CCN(CC)CCN(CCCc1ccc(-c2ccc(C(F)(F)F)cc2)cc1)C(=O)Cn1c(CCc2cccc(F)c2F)nc(=O)c2c1CCC2 | -2.04 | -0.48 | 6.62 |
| NCCNS(=O)(=O)c1ccc(-c2ccnc3[nH]c(-c4ccncc4)cc23)cc1 | 0.72 | 1.19 | 0.62 |
| CCN(CC)CCCN(C(=O)Nc1c(Cl)cncc1Cl)c1nc(-c2ccc(F)cc2)cs1 | 2.47 | 2.42 | 3.83 |
| Cc1c(CCc2cccc(F)c2F)[nH]c2ccccc2c1=O | -0.2 | 5.03 | 0.83 |
| COc1ccc(CN2CCC(CNCCc3ccccc3Oc3ccccc3)CC2)cc1 | -1.06 | -1.31 | -2.59 |
| N#Cc1ccc(CN2CCC(NC(=O)c3ccc(-c4nnc(-c5cccc6ccccc56)o4)cc3)CC2)cc1 | 4.73 | 2.48 | -1.38 |
| c1cc(CNCc2ccc3c(c2)OCO3)cc(-c2cccc(CNc3ccc4ncccc4c3)c2)c1 | 0.81 | 1.4 | -0.38 |
| CC(=O)c1ccc(N2CCN(CCC3(c4ccc(Cl)c(Cl)c4)COCN(C(=O)c4ccccc4)C3)CC2)cc1 (stereo unspecified) | 4.7 | 1.18 | -0.21 |
| CCCNCc1ccc(-c2ccc(CN(Cc3cnc(C)cn3)C(=O)CC#N)cc2)nc1 | 1.8 | 1.17 | -1.49 |
| COCCNCc1ccc(-c2ccc3c(Nc4ccc(F)cc4Cl)ccnc3c2)o1 | 4.1 | 4.05 | 5.59 |
| CC(C)N1CCC(NC(=O)N2CCCN(c3ncnc4cc(-c5ccccc5)sc34)CC2)CC1 | 2.91 | 2.28 | 0.31 |
| N=C(N)NCCN(Cc1ccccc1)c1ccccc1 | 2.42 | 1.13 | 2.3 |
| CCCC(C)Nc1nc(C)cc(N[C@@H](Cc2ccccc2)C(=O)NCCOc2ccccc2)n1 (stereo partly specified) | 4.27 | 3.26 | 1.16 |
| CCc1cn2c3c(cc(C(=O)N[C@@H](Cc4ccccc4)[C@H](O)CNC4CCOCC4)cc13)N(CC(F)(F)F)S(=O)(=O)CC2 | 2.22 | 2.72 | 0.88 |

| SMILES | inhibition [1] [%] | inhibition [2] [%] | inhibition [3] [%] |
| --- | --- | --- | --- |
| O=S1(=O)NCc2ccc(Nc3nccc(Nc4ccc5c(cnn5Cc5ccccc5)c4)n3)cc21 | -0.8 | 6.35 | -1.65 |
| COc1ccc(-c2nc(NC(=O)Cc3cccc(OC)c3)sc2C)cc1 | 0.19 | 0.46 | 3.16 |
| CCCc1cc(Cc2cnc(N)nc2N)cc2c1OC(C)(C)C2 | 5.74 | 3.03 | 2.58 |
| O=C1CCCN1CCCNCc1ccc(-c2cccc(-c3nc4ccccc4[nH]3)c2)cc1 | 4.17 | 3.74 | 4.94 |
| CCCS(=O)(=O)N1CCC(CO)(Cc2ccccc2C(F)(F)F)CC1 | 2.81 | 3.09 | 2.87 |
| CCCCN(Cc1cccc(C(F)(F)F)c1Cl)c1ccc(C(O)(C(F)(F)F)C(F)(F)F)cc1 | 7.39 | 6.7 | 6.39 |
| CCCc1cc(Cc2cnc(N)nc2N)cc(CCC)c1OCCCCC(=O)O | 1.12 | 1.3 | 0.16 |
| C[C@H](Nc1c(Nc2ccc3[nH]ccc3c2)c(=O)c1=O)C1CCCCC1 | -1.55 | 0.15 | -0.44 |
| Cc1cc(C)c(C)c(S(=O)(=O)N2CCCCC(c3ccc(F)c(F)c3)=N2)c1C | 2.94 | -0.61 | 6.62 |
| CN1CCCN(Cc2cccc(-c3ccc(NC(=O)c4cccc(Cl)c4)cc3)c2)CC1 | 71.1 | 80 | 69.1 |
| Cc1cccc2nc(-c3ccc(-c4cccc(NC(=O)Nc5ccc(Cl)c(Cl)c5)c4)s3)[nH]c12 | 0.85 | -0.11 | 0.38 |
| COC(=O)c1ccc(-c2ccc(C(=O)NCC3CCN(c4nc(N)c5cc(OC)c(OC)cc5n4)CC3)cc2)cc1 | 4.1 | 4.23 | 2.11 |
| Cc1cc(N[C@@H](Cc2ccccc2)C(=O)NCCOc2ccccc2)nc(NCCOc2ccccc2)n1 | 1.88 | 0.27 | 2.71 |
| COc1cccc(CNC[C@@H](O)[C@H](Cc2ccccc2)NC(=O)c2cc(N3CCCC3=O)c3[nH]cc(C(C)C)c3c2)c1 | 1.26 | 2.02 | 2.36 |
| CCC(C)OC(=O)C1=C(C)NC2=C(C(=O)CC(c3ccc(OC)c(OC)c3)C2)C1c1cccc(O)c1 (stereo unspecified) | 4.07 | 0.16 | 1.16 |
| Oc1ccc(CCNCCCCCNCCCc2ccc(Cl)cc2)cc1O | 2.04 | -0.25 | 2.06 |
